From PubChem
Compounds with a hit are over-represented: about 10% of the library has one in this group of screens.
HEK293 tox – HEK 293 cell cytotoxicity; AID 1345083; Potency, µM (top dose mostly 115 µM), without a hit: at the highest dose activity change, negative = cytotoxicity, usual class: inhibitors; HEK 293 viability, ATP luminescence (CellTiter-Glo), 48-72 h; 94,000 tested, 6.6% active; further: nearly all actives have a fitted effect of over 60% in size
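ATP-coupled CellTiter-Glo luminescence served as viability read-out, recorded 10 min after reagent addition at room temperature. HEK 293 cells, 250 cells/well, had been incubated with pintool-transferred compound for 48 or 72 hr at 37 degree Celsius.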
hNpr1 antagonist – human Npr1 receptor antagonism | HEK293 hNpr1 GloSensor cGMP, ANP-stimulated luminescence | P16066 | 76,000 tested, 1.6% active | Potency, µM (highest dose often 46.3 µM), for the others: at the top dose activity change, negative = inhibition, most hits filed as inhibitors; calls by dose curve; further: nearly all actives have a fitted effect of over 60% in size
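HEK293 cells stably expressing human Npr1 and cGMP GloSensor pGS-40F, loaded 2 h with 2% GloSensor reagent, given compound 30 min at room temperature. Luminescence read before and 20 min after 0.1 nM hNppA.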
GPT2 inhibitor – blocks human glutamate pyruvate transaminase 2. Q8TD30. Recombinant GPT2, coupled pyruvate oxidase/HRP Amplex Red fluorescence. Potency, µM (doses to about 57.7 µM), for inactives: at the highest dose activity change, negative = inhibition, actives largely listed as inhibitors. 100,000 tested, 0.25% active. AID 1671188; further: nearly all actives have a fitted effect of over 60% in size
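Recombinant GPT2 (10ng/uL) with 250uM a-KG and 2mM L-alanine, 30 min at room temperature, in HEPES pH 7.5 buffer. Pyruvate detected by pyruvate oxidase/HRP/Amplex Red fluorescence after 30 min in the dark; AOA (50uM) as positive control.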
FLuc inh – inhibitors of firefly (Photinus pyralis) luciferase. P08659. 76,000 tested, 2.5% active. AID 1347043. purified P. pyralis luciferase, luminescence, biochemical. Potency, µM (top dose mostly 115 µM), usual class: inhibitors; further: nearly all actives have a fitted effect of over 65% in size
Target sequence (P08659 whole entry, looked up): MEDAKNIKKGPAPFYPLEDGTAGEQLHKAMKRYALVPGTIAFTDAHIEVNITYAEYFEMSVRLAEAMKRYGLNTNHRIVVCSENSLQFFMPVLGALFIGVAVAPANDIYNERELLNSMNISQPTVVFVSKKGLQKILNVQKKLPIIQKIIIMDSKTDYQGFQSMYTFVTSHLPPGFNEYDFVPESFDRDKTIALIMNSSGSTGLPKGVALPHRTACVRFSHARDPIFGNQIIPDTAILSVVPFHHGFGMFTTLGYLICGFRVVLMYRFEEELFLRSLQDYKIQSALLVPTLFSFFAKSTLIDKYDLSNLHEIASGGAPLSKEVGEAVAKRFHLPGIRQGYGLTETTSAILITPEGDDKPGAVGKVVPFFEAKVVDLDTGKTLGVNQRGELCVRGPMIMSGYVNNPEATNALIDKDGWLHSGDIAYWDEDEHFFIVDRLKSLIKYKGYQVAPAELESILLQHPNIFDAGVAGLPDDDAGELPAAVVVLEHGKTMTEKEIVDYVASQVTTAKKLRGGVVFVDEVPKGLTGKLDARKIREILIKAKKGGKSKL
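Inhibitors were tested against purified firefly luciferase in a biochemical, low-substrate format (both substrates at 10uM) and luminescence measured with a CCD imager.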
3T3 cytotox – cytotoxic compounds in NIH 3T3 cells. NIH 3T3 viability, CellTiter-Glo ATP luminescence, 48-72 h. Potency, µM (highest dose often 96.7 µM), for the others: at the top dose activity change, negative = cytotoxicity, hits mostly inhibitors. 94,000 tested, 4.3% active. AID 1345082; further: nearly all actives have a fitted effect of over 55% in size
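First NIH 3T3 cells are plated at 400 cells/well; next compound is pinned in; then plates incubate 48 or 72 hr at 37 °C; finally CellTiter-Glo is added and luminescence read after 10 min.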
* marks the source's active call; other numbers are inactive results; i = inactive; ? = inconclusive; . = no result given; [ ] = dose if it differs, or a comment. Unless noted, the call rests on the fitted dose curve; in most records, active means well fitted curve in the direction sought with a large enough effect; inconclusive means small, poorly fitted or top-dose-only effect, or another doubt; inactive means no such curve, though single readings can be large; an effect the other way counts as inactive or inconclusive. On the % scale 0 is the no-effect control and ±100 the full control effect; potency means the concentration at half of the fitted maximal effect.

SMILES	HEK293 tox	hNpr1 antagonist	GPT2 inhibitor	FLuc inh	3T3 cytotox
CC1(C(=O)NCc2cccnc2)CCCc2cnc(NCc3ccccc3)nc21 (centres undefined)	?	5.9%[70.6 µM]	i	i	50.1µM*
COc1ccc(C(=O)N2CCN(c3nccc(Nc4ccccc4OC)n3)CC2)cc1	39.8µM*	.	i	.	?
COc1ccccc1C(=O)NCCn1ccn2nc(-c3ccc(C)c(C)c3)cc2c1=O	-25.8%	-4.3%	i	i	-26.8%
C#CCNC(=O)c1cc(-c2cccc(C(F)(F)F)c2)nc2c1cnn2C	?	.	.	.	10µM*
N#Cc1cccc(-c2cn3cc(C(=O)NCc4cccc(Cl)c4)nc3s2)c1	?	.	-3.1%	.	-15.6%
Cc1ccc2c(C(=O)N3CCN(CC(C)C)CC3)cc(NC(=O)C3CCC3)cc2n1	7.7%	3.1%	-2.2%	i	i
CC(C)CN1CCN(C2CCOC3(CCN(S(=O)(=O)Cc4ccccc4)CC3)C2)CC1 (centres undefined)	i	.	2.4%	.	-11.3%
O=c1ccc(N2CCC(NS(=O)(=O)c3ccc(Cl)s3)CC2)nn1CC1CC1	?	?	i	i	?
CC(C)C[C@@H]1N[C@H](C(=O)N2CCOCC2)Cc2cn(CC3CC3)c3cccc1c23	89.1µM*	-13.6%[70.6 µM]	?	i	?
Cc1ccc([S+](=O)([O-])N2CCN(Cc3ccccc3-c3cccnc3)CC2)cc1	?	.	-0.9%	.	?
Cc1cccc(CN2CCN(Cc3nc(-c4ccco4)oc3C)C(C)C2=O)c1 (centres undefined)	-13.5%	-9.7%	-5.7%[11.5 µM]	i	-3.6%
CN(C)c1cccc(-c2cnc(Nc3cccnc3)c3c2CCO3)c1	63.1µM*	?	2.3%[88.5 µM]	39.8µM*	50.1µM*
O=C(Nc1ccccc1)c1ccc2c(c1)OCCN(c1ccccc1)C2	112µM*	?	-10.7%[88.5 µM]	?	-62.5%[138 µM]
CC1(c2ccccc2)N(Cc2ncccn2)C(=O)OC12CCN(Cc1cccc(OC(F)(F)F)c1)CC2 (centres undefined)	50.1µM*	-7.7%	?	i	39.8µM*
CCOc1ccccc1NC(=O)C[C@H]1NC(=O)c2ccccc2NC1=O	-2.7%	-4.6%	3.8%	i	i
CN(C)CCNC(=O)c1nc2nc(-c3ccccc3)c(-c3cccnc3)cc2n1C	?	0.4%[70.6 µM]	-7.2%[88.5 µM]	i	?
COc1ccc(NC(=O)C2(C)CCCc3cnc(NCc4ccccc4)nc32)cn1 (centres undefined)	?	-16.2%[70.6 µM]	-22.9%[88.5 µM]	i	?
Cc1cc2c(-c3cccc(CO)c3)nc(-c3c(C)noc3C)cc2[nH]1	?	-11.6%[70.6 µM]	4.0%[88.5 µM]	i	35.5µM*
COCc1cc(CNc2nccc(-c3ccccn3)n2)[nH]n1	-10.4%	3.6%	-6.6%	i	-14.3%
COc1cccc(-c2ccc(CN3CCCC(NC(=O)c4ccccc4)C3)cc2)c1 (centres undefined)	22.4µM*	.	i	.	39.8µM*
COc1ccccc1-c1ccc2c(C(=O)NCc3ccc(F)cc3)nn(C)c2n1	-28.5%	.	i	.	-28.7%
C[C@H]1CCCN1C(=O)c1nnc(CNc2ccc(C(=O)O)cc2)n1-c1ccccc1	-12.5%[172 µM]	-0.1%[70.6 µM]	-7.6%[88.5 µM]	i	?
CCOC(=O)c1ccc(NC(=O)Cn2c(N3CCN(c4ccccc4)CC3)nc(C)cc2=O)cc1	39.8µM*	-18.2%	-10.2%	i	31.6µM*
Cc1ccc(CN2CCn3c(nn(-c4ccc([N+](=O)[O-])cc4)c3=O)C2)cc1	44.7µM*	?	i	i	?
O=C(NC1CCCC1)N1CCC(C(=O)N2CCC(N3CCCC3=O)CC2)CC1	i	.	i	.	-16.7%
SMILES	HEK293 tox	hNpr1 antagonist	GPT2 inhibitor	FLuc inh	3T3 cytotox
C(Cc1noc(C2CNC2)n1)OCC1CC1	11.2µM*	-29.5%	-6.2%	i	15.8µM*
Nc1cccn2nc(-c3ccccc3)nc12	-18.0%	-14.6%	-0.7%	15.8µM*	?
Cc1ccsc1CN1CCOc2cc([S+](=O)([O-])Nc3ccccc3)ccc2C1	63.1µM*	?	2.9%[88.5 µM]	i	44.7µM*
COCCOc1ncccc1-c1noc([C@@H]2CCCN2Cc2ccc(C(=O)O)cc2)n1	4.4%[172 µM]	-12.8%[70.6 µM]	-7.8%[88.5 µM]	i	-9.9%[138 µM]
CN1CCN(c2ccc3ncc(Nc4ccc(OC(F)(F)F)cc4)n3n2)CC1	50.1µM*	-20.1%[70.6 µM]	?	i	35.5µM*
O=[S+]([O-])(c1ccc(Br)cc1)c1nnn2c1nc(N1CCCCC1)c1ccccc12	-5.6%	.	-15.6%	.	-12.8%
COc1ccc(-c2[nH]nc3ncc(-c4cccnc4)nc23)c(C)c1	?	2.1%[70.6 µM]	1.7%[88.5 µM]	i	28.2µM*
NC(=O)c1cccc(-c2ccc3c(n2)CN(Cc2ccc(F)cc2)C(=O)CO3)c1	?	?	0.8%[88.5 µM]	i	?
COc1cccc(CNC(=O)c2noc(-c3ccc(C)cc3)n2)c1	-11.7%	-1.7%	3.0%	28.2µM*	-21.5%
CCOCCn1c(=O)[nH]c2cc(C(=O)NCc3n[nH]c(C)n3)ccc21	-4.3%	1.0%	i	i	i
CCOc1ccccc1CN1CCC2(CCN(C(=O)Cc3cccc(Cl)c3)CC2)Oc2ccccc21	-18.1%	-0.7%	i	i	-12.0%
O=C1NCCCCCCN[C@H]2C[C@H](c3nc(-c4cccnc4)no3)C[C@@H]12	-11.1%	5.2%	-6.2%	i	-8.6%
CN1CC(=O)N(C2CCCNCC2)Cc2c1ncnc2N1CCN(Cc2ccccc2)CC1 (centres undefined)	i	.	-15.8%	.	i
O=C(C1CCCC1)N1CCCC1c1nc(C2CCOCC2)no1 (centres undefined)	-10.0%	23.2%	-7.6%	i	-15.1%
Cc1nn(-c2ccccc2)c2c1C(C(C)C)N(C1CN(C(=O)c3ccc(Cl)cc3)C1)C2=O (centres undefined)	31.6µM*	.	.	.	?
O=C(Nc1ccc(F)cc1)c1cccn2cncc12	?	-1.1%[70.6 µM]	-21.2%[88.5 µM]	44.7µM*	-26.5%[138 µM]
NC(=O)c1cccc(-c2ccc3c(n2)CN(Cc2nc4ccccc4s2)C(=O)CO3)c1	79.4µM*	-21.5%[70.6 µM]	2.2%[88.5 µM]	i	?
CN(c1cc(=O)c2ccnc(-c3cccc(C(F)(F)F)c3)c2o1)C1CCOCC1	-19.2%[172 µM]	-0.7%[70.6 µM]	i	i	12.6µM*
CCNC(=O)N1CCC(Oc2ccc(-c3noc(-c4ccccc4)n3)cc2)C1 (centres undefined)	17.8µM*	.	i	.	?
